# Rows were chosen to be rich in hits. Some 27% of all compounds tested hit in one or more screens of this group.
# Cav3 T inh: blocks human Cav3.2 T-type calcium channel. AID 449739. Cav3.2-expressing cells, Fluo-4 calcium fluorescence FDSS; active compounds read low. B-score at 10 µM. O95180. 100,000 compounds, 4% hits;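 active = single-dose well whose peak fluorescence ratio is a statistical outlier from its plate by either plate-standardised score or position-corrected B-score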
# CYP2C9 inhib: blocks human cytochrome P450 2C9 | P11712 | CYP2C9 Supersomes, luciferin-H conversion, luminescence | inhibition, % at 5 µM | 96,000 compounds, 20% hits | AID 777;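 active = blocking of liver enzyme CYP2C9 beyond about 50% at 5 µM, limit read from the data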
# Target sequence (P11712 whole entry, looked up): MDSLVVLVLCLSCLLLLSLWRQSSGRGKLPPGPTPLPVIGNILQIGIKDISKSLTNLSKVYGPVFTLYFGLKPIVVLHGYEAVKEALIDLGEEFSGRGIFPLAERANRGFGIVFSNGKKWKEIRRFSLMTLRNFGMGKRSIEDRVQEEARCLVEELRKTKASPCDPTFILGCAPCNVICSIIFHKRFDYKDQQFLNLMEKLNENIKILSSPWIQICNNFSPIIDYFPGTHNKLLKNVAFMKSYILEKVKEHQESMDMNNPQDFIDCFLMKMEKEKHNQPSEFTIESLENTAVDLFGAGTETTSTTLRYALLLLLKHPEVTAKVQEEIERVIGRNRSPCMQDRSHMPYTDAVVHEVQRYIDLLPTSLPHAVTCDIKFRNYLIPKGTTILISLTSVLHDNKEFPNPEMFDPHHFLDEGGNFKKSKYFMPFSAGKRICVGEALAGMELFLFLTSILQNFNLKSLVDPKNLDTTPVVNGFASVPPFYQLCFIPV
# CYP2C9 activ: increases human cytochrome P450 2C9 activity; P11712; recombinant CYP2C9, luciferin-H conversion, luminescence; active compounds read high; factor 1 = untreated enzyme, 0 = blocked; activation factor at 5 µM; 96,000 compounds, 1.4% hits; AID 1024;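 active = activation factor of 2 or more for CYP2C9 at a 5 µM dose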;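 also: 0 = sulfaphenazole-blocked wells and 1 = vehicle-only wells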
# CYP2C19 act: increases human CYP2C19 enzyme activity; P33261; recombinant CYP2C19, luciferin-H EGE luminescence; active compounds read high; 0 = fully inhibited enzyme, 1 = untreated enzyme; activation factor at 5 µM; 96,000 tested, under 10 active;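 active = activation factor of at least 2 at 5 µM in the primary screen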;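 also: 0 = wells with 2.5 mM tranylcypromine and 1 = vehicle-only wells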
# CYP2C19 inh: blocks human cytochrome P450 2C19; 96,000 compounds, 21% hits; P33261; CYP2C19 Supersomes, luciferin-H EGE luminescence, 30 min; AID 778; inhibition, % at 5 µM;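 active = CYP2C19 inhibition above a set limit at 5 µM in the primary screen, cut at about 50% in these data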;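 also: plate controls were negative control wells for no effect and 2.5 mM tranylcypromine positive control for full effect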
# Numbers without * were called inactive; · = not tested or not shown.
SMILES,Cav3 T inh,CYP2C9 inhib,CYP2C9 activ,CYP2C19 act,CYP2C19 inh
Cn1nnc2cc(C(=O)N3CCCCCC3)ccc21,0.41,·,·,·,·
CCCCN(CCCC)S(=O)(=O)c1ccc(SCC(=O)OCC)c([N+](=O)[O-])c1,-3.1*,67*,0.3,0.7,32
Nc1cc(Cl)nc(N/N=C/c2ccccc2[N+](=O)[O-])n1,-0.075,-6,1.1,0.9,10
FC(F)(F)c1cccc(Cn2nnnc2-c2ccc(Cl)cc2)c1,-4.7,61*,0.4,0.1,92*
CCOC(=O)N1CCN(C(=O)CSc2nc3ccccc3c(=O)n2-c2ccccc2)CC1,·,98*,0,0.4,56*
CC(C)OC(=O)C1C2C=CC3(CN(C(C)c4ccc(Br)cc4)C(=O)C13)O2 (stereo not given),0.035,30,0.7,0.2,83*
CCC(C)N1CCN(C(=O)c2cccs2)CC1 (stereo not given),-0.026,·,·,·,·
COc1ccc(Cl)cc1NC(=O)c1nc2nc(C)cc(C(F)F)n2n1,-0.59,-263,3.6*,1.2,-18
O=C(NC1CCCCC1)C1CCN(S(=O)(=O)c2cccc3cccnc23)CC1,0.13,-242,3.4*,0.4,55*
CCN(CC)C(=O)Cn1ncc2c1-c1ccccc1OC2,0.88,10,0.9,0.9,5
O=C(COc1ccccc1-c1ccccc1)Nc1ccc(S(=O)(=O)NCc2ccco2)cc1,-0.91,34,0.7,1,-5
O=C(CN1CCN(S(=O)(=O)c2ccc(Br)cc2)CC1)Nc1ccc(F)cc1,·,-36,1.4,0.7,26
C1=C(CCNCC2CC2)CCCC1,0.36,-56,1.6,0.5,54*
O=C1c2ccccc2C(=O)N1CCn1c(=O)oc2ccccc21,-2,-9,1.1,0.7,32
COC(=O)c1c(NC(=O)CN2CCC(C)CC2)c2c(C)cccc2n1C,0.2,6,0.9,0.8,20
C=CCCN(C(C(=O)OC)C(C)C)S(=O)(=O)c1ccccc1Br (stereo not given),-1.5,·,·,·,·
C=C(C)c1cccc(C(C)(C)NC(=O)N2CCN(CC(N)=O)CC2)c1,·,1,1,1.1,-11
O=[N+]([O-])c1ccc2nc(/C=C/c3ccc(Cl)cc3)[nH]c2c1,-2.4,43,0.6,0.7,32
O=C(Cc1ccccc1)NCCSCc1ccc(Cl)cc1,-4.4*,63*,0.4,0.7,27
COC(=O)C(C)N(C(=O)c1cccc(Cl)c1)c1c(C)cccc1C (stereo not given),-2.4,62*,0.4,0.3,72*
Cc1ccc(NC(=O)c2c(-c3c(F)cccc3Cl)noc2C)cc1F,-8.3*,92*,0.1,0.2,83*
COC(=O)c1ccccc1NC(=O)c1ccccc1N(C)S(C)(=O)=O,·,39,0.6,0.5,50*
COc1ccccc1NC(=O)c1ccc(NS(C)(=O)=O)cc1,-0.12,-233,3.3*,0.9,8
COc1ccccc1NC(=O)N(C1CCCC1)C1CCN(C(C)=O)CC1,0.59,-6,1.1,1.1,-6
CCC(C)(C)n1nnnc1C(c1cc2ccc(OC)cc2[nH]c1=O)N1CCc2ccccc21 (stereo not given),-3.9*,98*,0,0.5,54*
SMILES,Cav3 T inh,CYP2C9 inhib,CYP2C9 activ,CYP2C19 act,CYP2C19 inh
CC(=O)OC1CCC2C3CCC4=CC(=O)CCC4(C)C3CCC2(C)[C@]1(C)O (stereo not given in full),0.47,·,·,·,·
COc1ccc(NC(=O)CSc2nnc(-c3ccccc3C)n2C)cc1,-0.094,20,0.8,0.8,19
CC1(C)CN=C(N2CCN(C3=NCC(C)(C)S3)CC2)S1,·,4,1,0.9,9
CCOc1ccccc1NC(=O)c1ccc(S(=O)(=O)N(C)C)cc1,-0.068,36,0.6,0.7,28
CCOc1ccccc1C(=O)NCc1ccc2c(c1)OCO2,0.42,42,0.6,0,98*
O=C(O)c1ccccc1C(=O)N1CCN(c2cccc(Cl)c2)CC1,0.32,·,·,·,·
CC(=O)Nc1ccccc1-c1nc2ccc(C(=O)N3CCN(c4cccc(C)c4)C(C)C3)cc2[nH]c1=O (stereo not given),-0.34,87*,0.1,0.3,70*
N#Cc1ccccc1N=C1CCCN1Cc1ccccc1,-0.031,22,0.8,0.2,85*
CC(C)n1c(-c2ccc(N(C)C)cc2)nc2ccccc21,·,62*,0.4,0.4,61*
COc1ccc([C@@H]2C[C@H](c3ccccc3)Oc3cc(C)cc(C)c32)cc1,-0.65,·,·,·,·
Cc1cc(C)c(S(C)(=O)=O)c(S(=O)c2ccc(Cl)cc2)n1 (stereo not given),-0.44,58*,0.4,1,1
COc1ccc(OC)c(N(CC(=O)N2CCN(c3cc(Cl)ccc3C)CC2)S(C)(=O)=O)c1,-2.9,-20,1.2,0.8,19
COC(=O)C1=CN(CCCN2CCCC2=O)C=C(C(=O)OC)C1c1ccccc1C(F)(F)F,0.8,45,0.6,0.9,7
C=CCSc1nc2sc(-c3ccccc3)cc2c(=O)n1N,-0.12,50*,0.5,0.7,29
COC(=O)c1nnn(-c2nonc2N)c1CN1CCc2ccccc21,-0.18,72*,0.3,0,96*
CCOc1ccccc1NC(=O)N1CCCC1C(=O)Nc1ccc(-n2cnnn2)c(C)c1 (stereo not given),0.13,79*,0.2,0.3,70*
CC(NC(=O)c1cccs1)c1ccc2c(c1)OCO2 (stereo not given),0.41,76*,0.2,0.1,92*
O=C(CN(C(=O)CNC(=O)c1ccco1)c1ccc2c(c1)OCO2)NC1CCCCC1,-1.4,95*,0,0.3,73*
CN(c1ccccc1C(=O)Nc1ccccc1C(=O)NCc1ccco1)S(C)(=O)=O,-0.074,47,0.5,0.7,29
CC(=O)c1sc2nc(-c3cccs3)ccc2c1N,-1.8,15,0.8,0.9,5
C=CCNC(=O)c1onc(CSc2cc(C)ccc2C)c1C(=O)O,1.3,77*,0.2,0.9,9
O=C1c2ccccc2C(=O)N1CCN1CCCCC1,·,-7,1.1,1,0
CCOC(=O)C1CCCN(C(=O)c2ccc3c(c2)NC(=O)C(N2CCOCC2)S3)C1 (stereo not given),-0.26,5,0.9,1,2
COc1ccccc1NC(=O)CCN1CCN(Cc2ccccc2)CC1,1.4,57*,0.4,0.8,24
FC(F)(F)c1cnc(-c2cnc3c(-c4ccc(Cl)cc4)cnn3c2)c(Cl)c1,·,-9,1.1,1.2,-17
CCOC(=O)C1=C(N)OC2=C(C(=O)CC(C)(C)C2)C1c1ccco1 (stereo not given),-0.89,36,0.6,0.8,21
Cc1cccc(Cn2c(N3CCCCC3C)nc3c2c(=O)[nH]c(=O)n3C)c1 (stereo not given),-3.8*,·,·,·,·
